High-throughput results: PubChem BioAssay, The Scripps Research Institute Molecular Screening Center
PAFAH1B3 FP inh – blocks human PAF acetylhydrolase 1B catalytic subunit 3 | Q15102 | recombinant PAFAH1B3, FP-rhodamine probe, fluorescence polarization | inhibition, % at 3.39 µM | hit rate 0.28% among 340,000 | AID 492972;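 active = inhibition above the screen-wide average of all tested compounds plus 3 SD, cut at about 25% in these data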;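 also: 0% = enzyme with DMSO only and 100% = wells lacking PAFAH1B3 protein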
Target sequence (Q15102 whole entry, looked up): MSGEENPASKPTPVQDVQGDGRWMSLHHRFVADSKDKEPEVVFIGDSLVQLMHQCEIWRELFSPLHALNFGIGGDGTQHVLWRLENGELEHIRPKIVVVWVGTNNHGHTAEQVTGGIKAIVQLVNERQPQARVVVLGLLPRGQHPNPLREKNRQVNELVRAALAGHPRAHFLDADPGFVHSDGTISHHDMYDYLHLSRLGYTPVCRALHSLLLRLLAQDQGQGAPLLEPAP
pPAFAH FP inh – pPAFAH (human) enzyme inhibition; Q13093; inhibition, % at 3.39 µM; AID 463082; hit rate 1.5% among 330,000; recombinant pPAFAH, FP-rhodamine probe fluorescence polarization;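 active = inhibition above the mean inhibition across the screen plus 3 SD, cut at about 25% in these data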;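 also: inhibitors block binding of the rhodamine activity-based probe so polarization drops; 0% = enzyme with DMSO and 100% = wells lacking pPAFAH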
PAFAH1B2 inh – inhibitors of human PAFAH1B2; P68402; recombinant PAFAH1B2, FP-rhodamine activity probe, fluorescence polarization; inhibition, % at 3.39 µM; hit rate 1.2% among 340,000; AID 492953;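 active = inhibition above the mean of all tested compounds plus 3 SD, cut at about 24% in these data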;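 also: 0% = enzyme with DMSO and 100% = wells lacking PAFAH1B2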
CTSL1 counter – blocks F. hepatica cathepsin L1 in PFM18AAP counter-screen. inhibition, % at 5.96 µM. recombinant F. hepatica cathepsin L1, Z-Leu-Arg-MCA fluorescence. hit rate 0.49% among 300,000. AID 1906;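 active = inhibition above the mean of all tested compounds plus 3 SD, set per screening campaign, cut at about 17% in these data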;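 also: 0% = plate median of test compound wells and 100% = 1 µM Z-Phe-Ala-diazomethylketone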
PAFAH2 FP inh – PAFAH2 (human) inhibition. inhibition, % at 3.39 µM. recombinant PAFAH2, FP-rhodamine activity probe, fluorescence polarization. Q99487. hit rate 0.99% among 340,000;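 active = inhibition above the mean over all tested compounds plus 3 SD, cut at about 30% in these data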;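 also: inhibitors block probe labeling of enzyme so polarization drops; 0% = enzyme with DMSO and 100% = wells lacking PAFAH2 protein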
PP5 primary – blocks human protein phosphatase 5 activity; hit rate 0.18% among 320,000; inhibition, % at 6.7 µM; AID 1987; purified PP5c, OMFP substrate fluorescence;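 active = inhibition above the campaign's mean inhibition across all tested compounds plus 3 SD, cut at about 9.5% in these data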;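 also: 0% = DMSO only and 100% = 100 µM cantharidin control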
Target sequence (P53041 whole entry, looked up): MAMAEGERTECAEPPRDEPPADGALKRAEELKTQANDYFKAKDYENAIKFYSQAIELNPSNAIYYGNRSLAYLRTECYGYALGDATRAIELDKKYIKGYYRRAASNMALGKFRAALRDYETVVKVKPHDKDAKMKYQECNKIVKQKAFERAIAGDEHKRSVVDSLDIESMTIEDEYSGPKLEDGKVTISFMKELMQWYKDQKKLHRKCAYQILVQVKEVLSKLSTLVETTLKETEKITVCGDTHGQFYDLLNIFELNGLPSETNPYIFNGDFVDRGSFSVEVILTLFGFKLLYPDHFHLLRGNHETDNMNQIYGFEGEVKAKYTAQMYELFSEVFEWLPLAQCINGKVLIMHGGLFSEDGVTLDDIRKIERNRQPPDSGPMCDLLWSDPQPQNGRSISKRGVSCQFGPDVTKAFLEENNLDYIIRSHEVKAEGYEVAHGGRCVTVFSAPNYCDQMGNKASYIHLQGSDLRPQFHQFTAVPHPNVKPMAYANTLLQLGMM
PAFAH2 confirm – PAFAH2 (human) inhibition, confirmed. inhibition, % at 3.39 µM. hit rate 65% among 2,300. shares compounds with PAFAH2 FP inh. recombinant PAFAH2, FP-rhodamine activity probe, fluorescence polarization;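 active = mean inhibition over three repeats above a set limit taken from the earlier primary screen, cut at about 30% in these data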;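 also: inhibitor blocks binding of rhodamine activity probe so polarization falls; 0% = enzyme with DMSO and 100% = wells lacking PAFAH2 protein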
An asterisk follows results filed as active; nt = no result given. The list is not random: actives were taken first. Their share in the collection is about 3%.

SMILES | PAFAH1B3 FP inh | pPAFAH FP inh | PAFAH1B2 inh | CTSL1 counter | PAFAH2 FP inh | PP5 primary | PAFAH2 confirm
CCOc1ccccc1Nc1ccc(C(=O)O)cc1N | 3 | 7 | 1 | -4 | -2 | 3 | nt
Cc1ccc(C(=O)OCC(=O)NCc2ccco2)cc1C | 4 | 5 | 4 | nt | 59* | 0 | 34*
Cc1sc2ncnc(N[C@@H](CCC(=O)O)C(=O)O)c2c1C | 12 | 2 | 4 | 1 | -2 | -1 | nt
Cc1cc(NC(=O)CSCC(=O)N(C)Cc2ccc(Cl)c(Cl)c2)no1 | 1 | -1 | 0 | 1 | -5 | 2 | nt
CC1CCC(NC(=O)COC(=O)c2ccco2)CC1 (configuration not stated) | 0 | -5 | 6 | nt | 67* | 1 | 65*
Cc1ccc(C)c(OCC(=O)Nc2c(C)n(C)n(-c3ccccc3)c2=O)c1 | 12 | 0 | 3 | nt | -4 | 2 | nt
CC1CCCCC1NC(=O)COC(=O)c1ccc2c(c1Cl)C(=O)c1ccccc1C2=O (configuration not stated) | 5 | 20 | 0 | 1 | 54* | -1 | 55*
CCC(CC)CN1C(N(C)C)=NC[C@@H]1CC(C)C | 3 | 4 | -4 | -5 | 3 | 3 | nt
O=C(NCc1ccccc1)c1ccc2nccnc2c1 | 18 | 4 | 7 | 8 | 3 | -1 | nt
CCN1CC(O)=C(c2nc3ccccc3s2)C1=N | 5 | 21 | 0 | 1 | 52* | 0 | 23
O=C1CCC/C=C/C[C@H](CC(=O)N(CCO)Cc2ccccc2)C(=O)N[C@@H](Cc2ccccc2)CO1 | -7 | 2 | 5 | nt | 45* | nt | 29
CN(C)c1ccc(N/C(=N\S(=O)(=O)c2cccs2)c2ccccc2)cc1 | 8 | 4 | 4 | -2 | 57* | 3 | 54*
CC[C@]12C(=O)N(C)C[C@H]([C@@H]3C(=O)N(Cc4ccccc4)C(=O)[C@@H]31)N2C(=O)c1ccc(F)cc1 | 11 | nt | -1 | nt | -1 | nt | nt
Cc1c(O)nc2sc3ccccc3n2c1=O | nt | 2 | nt | 0 | nt | -2 | nt
Cc1ccc(CS(=O)(=O)CC(C)(O)c2ccccc2)cc1 (configuration not stated) | 5 | 8 | 9 | -3 | 0 | -1 | nt
Cc1cccc(N2CC34C=CC(O3)C(C(=O)O)C4C2=O)c1 (configuration not stated) | 1 | 0 | 1 | -2 | 1 | -1 | nt
CC(C)(C)c1ccc(C(=O)OCC(=O)NCc2ccco2)cc1 | 12 | 19 | 11 | nt | 55* | 1 | 57*
Cc1cccc(N(CC(=O)N/N=C/c2ccc(C(=O)O)cc2)S(=O)(=O)c2ccccc2)c1C | nt | -4 | nt | 0 | nt | -1 | nt
COc1ccc2[nH]c(=O)c(C(c3nnnn3C3CCCCC3)N3CCN(C)CC3)cc2c1 (configuration not stated) | 3 | 4 | 1 | 2 | -2 | -1 | nt
CC(NC(=O)COC(=O)C1CC1C)c1cccc(Cl)c1 (configuration not stated) | 7 | 7 | 0 | nt | 36* | nt | 23
O=C(O)/C=C/C(=O)c1ccc2c(c1)NC(=O)CO2 | 2 | -8 | 3 | 6 | 4 | -7 | nt
O=C(COc1ccc(Cl)cc1Br)N1CCN(c2ncccn2)CC1 | 7 | nt | 0 | nt | -1 | nt | nt
O=C1Nc2ccc(F)cc2C12Nc1ccccc1-c1nnc(SCc3ccccc3F)nc1O2 (configuration not stated) | 6 | 5 | 9 | -1 | 35* | 2 | 15
COc1cc(C(=O)OCC(=O)N2CCCCCC2)c([N+](=O)[O-])cc1OC | 12 | 3 | 6 | nt | 35* | nt | 24
O=C(COC(=O)c1ccccc1O)NC12CC3CC(CC(C3)C1)C2 | 8 | 11 | 11 | nt | 68* | nt | 63*
SMILES | PAFAH1B3 FP inh | pPAFAH FP inh | PAFAH1B2 inh | CTSL1 counter | PAFAH2 FP inh | PP5 primary | PAFAH2 confirm
O=C1CCN(Cc2ccc(Cl)cc2Cl)C(=O)N1 | 7 | nt | 4 | nt | 2 | nt | nt
C/C=C\C=C/C(=O)Nc1cccc(C2=NOC3(C2)C[C@@H](C(N)=O)N(C(=O)/C=C/C=C\C)C3)c1 (some centres not stated) | -18 | -4 | -13 | 5 | -20 | 4 | nt
CCN(C(=O)COc1cc(=O)n(C)c2ccccc12)c1cccc(Cl)c1 | -6 | 23 | 1 | 0 | 0 | 1 | nt
O=C(OCc1nc2ccccc2s1)c1cccc(S(=O)(=O)N2CCOCC2)c1 | 9 | 12 | 0 | -3 | 45* | 0 | 29
CCOc1ccc(C(=O)NCC(=O)OCC(=O)NC2CCCC2)cc1 | 10 | 6 | 5 | -20 | 36* | 1 | 21
CCN(Cc1ccccc1)S(=O)(=O)c1ccc(C(=O)N(CCCN(C)C)c2nc3c(C)c(C)ccc3s2)cc1 | 3 | 0 | -1 | 5 | 0 | 5 | nt
Cc1ccc(NC(=O)COC(=O)C2CC2)c(Br)c1 | 10 | 20 | 4 | 5 | 55* | -9 | 39*
N#Cc1ccc(COC(=O)CCc2c[nH]c3ccccc23)cc1 | 4 | 7 | 5 | -4 | 2 | 3 | nt
O=C(COC(=O)c1ccco1)Nc1ccc(Br)cc1 | 6 | 1 | 4 | -15 | 77* | 4 | 69*
NC(=O)CN1C(=O)NC2(CCCc3sccc32)C1=O (configuration not stated) | 8 | -2 | 6 | -1 | 8 | 1 | nt
C#CCOCCOCCOCCNc1nc(N2CCN(C(=O)[C@H](CC(N)=O)n3cc(C(N)[C@H](C)CC)nn3)CC2)nc(N2CCN(C(=O)[C@H](CC(N)=O)n3cc(C(N)[C@@H](C)CC)nn3)CC2)n1 (some centres not stated) | 3 | 6 | 7 | nt | 3 | nt | nt
O=C(c1ccc([N+](=O)[O-])cc1)N1CCN(C2=NS(=O)(=O)c3ccccc32)CC1 | 6 | 1 | 1 | -1 | -11 | -1 | nt
O=C(COC(=O)/C=C/c1ccc(OC(F)F)cc1)NC1CCCCCC1 | 6 | 21 | 4 | nt | 75* | nt | 70*
O=C1CCCC/C=C\C[C@H](CC(=O)N(CCO)Cc2ccccc2)C(=O)N[C@@H](Cc2ccccc2)CO1 | 9 | 0 | 17 | nt | 45* | nt | 28
Cc1ccc(S(=O)(=O)N2CCOCC2)cc1NC(=O)COC(=O)c1cnc(Cl)c(Cl)c1 | 3 | nt | -1 | nt | 7 | nt | nt
O=C(COC(=O)c1ccc(OC(F)F)cc1)NCc1cccs1 | 7 | 17 | 4 | nt | 56* | nt | 29
CC(OC(=O)/C=C/c1cccc(F)c1)C(=O)NC1CCCCC1C (configuration not stated) | 5 | 1 | -5 | -14 | -2 | 0 | nt
CN1CCN(C(=S)C(=O)Nc2ccc(Br)cc2)CC1 | -1 | 10 | 2 | -3 | -4 | 1 | nt
O=C(O)c1ccc(NS(=O)(=O)c2ccc(NC(=O)c3ccccc3Cl)cc2)cc1 | 4 | 3 | 4 | 2 | -6 | 2 | nt
O=C(COC(=O)/C=C/c1ccc(F)cc1)NC1CCCC1 | 3 | nt | 3 | nt | 79* | nt | 86*
S=C(NCC1CCCO1)N1CCc2ccccc2C1 (configuration not stated) | 7 | 6 | 5 | -7 | 3 | 2 | nt
